FMDV RLuc = Primary qHTS Assay for Foot and Mouth Disease Virus Antivirals against NCGC Sytravon and CBC Compound Libraries: Renilla Luciferase Signal | Potency, µM (top dose mostly 57.5 µM), actives largely listed as inhibitors | FMDV replicon cells, Renilla luciferase signal | AID 1745857, 2022 | 0.32% of 120,000 active; note: nearly all actives have a fitted effect of over 55% in size
FMDV antiviral = Primary qHTS Assay for Foot and Mouth Disease Virus Antivirals against NCGC Sytravon and CBC Compound Libraries: Firefly Luciferase Signal; FMDV antiviral cell assay, firefly luciferase signal; Potency, µM (highest dose often 57.5 µM), hits mostly inhibitors; 0.23% of 120,000 active; AID 1745856, 2022; note: nearly all actives have a fitted effect of over 60% in size
Large screens that a line does not name were inactive. Hits are enriched below; roughly 0.45% of the tested compounds scored in any of these assays. Calls come from the whole dose curve.

CO/C=C(/C(=O)OC)c1ccccc1Oc1cc(Oc2ccccc2C#N)ncn1	FMDV RLuc 17.8µM, FMDV antiviral inconclusive
COc1cccc(CNC(=O)c2nc(-c3ccccc3)oc2C)c1	none
O=C(Cn1c(=O)c(S(=O)(=O)c2ccccc2)cc2ccccc21)N1CCCC1	none
COc1ccc(Oc2c(C)oc3cc(OS(C)(=O)=O)ccc3c2=O)cc1	FMDV RLuc inconclusive, FMDV antiviral 13µM
O=c1cc(-c2cccs2)oc2ccccc12	none
CCOC(=O)C1=C(Nc2ccccc2)O/C(=C\c2ccc(OC(F)F)cc2OC(F)F)C1=O	FMDV RLuc inconclusive, FMDV antiviral 10µM
O=C(NC1CCCCC1)c1cccc(NC(=O)C2CC2)c1	none
Cc1cc2ccccc2n1-c1ccc(C(=O)N2CCC(C(=O)NCc3ccccc3Cl)CC2)s1	none
COC(=O)c1ccc(NS(=O)(=O)c2ccc(-n3cccn3)cc2)cc1	none
COc1ccc(C(=O)NCCc2csc(-c3ccc(Cl)cc3)n2)cc1	none
COc1ccc(NC(=O)c2ccccc2Cl)c2cccnc12	none
N#Cc1c(-c2ccccc2)cc(-c2cccs2)nc1SCCS(=O)(=O)c1nc2ccccc2s1	none
CC1(C)CC(=O)C2=C(C1)NC(Nc1nc3ccccc3o1)=NC2c1cccc(Cl)c1 (stereo not drawn)	none
CC(C)c1cnc2c(c1SCC(=O)O)c(=O)n(C)c(=O)n2C	none
O=c1c2c(-c3ccc(Br)cc3)csc2ncn1-c1ccccc1	none
O=C(NCc1ccccc1Cl)C1CCCN(c2cnc3ccccc3n2)C1 (stereo not drawn)	none
Cn1c(=O)c2c(ncn2Cc2ccc(Cl)c(Cl)c2)n(C)c1=O	FMDV RLuc inconclusive
Cc1cc(C)n(-c2ccc(C(=O)OCC(=O)NC(=O)NC3CCCCC3)cc2)n1	none
CSc1ccc(NC(=O)c2ccc3c(c2)NC(=O)CCS3)cc1	FMDV RLuc 10µM, FMDV antiviral inconclusive
CC/C(C)=N\NC(=O)CCCCC(=O)N/N=C(\C)CC	none
Cc1c(-c2cccs2)nc2ccccc2c1-c1ccccc1	none
Cc1ccc(C(=O)Sc2nc(C)cc(C)n2)cc1	none
C=CCn1c(SCCCCCC)nc2c1c(=O)n(C)c(=O)n2C	none
CCn1c2ccccc2c2cc(CNCC3CCNCC3)ccc21	FMDV RLuc 28.2µM, FMDV antiviral inconclusive
Cc1cccc(C)c1NC(=O)c1ccc2ncsc2c1	FMDV antiviral 22.4µM
COc1ccc(NS(=O)(=O)c2ccc(-n3cccn3)cc2)cc1OC	FMDV RLuc inconclusive, FMDV antiviral 8.9µM
CCc1nc(NC(CC)CO)c(C#N)c2c1CCCC2 (stereo not drawn)	none
COc1ccc(CCNc2oc(COc3cccc(C)c3)nc2C#N)cc1OC	none
COc1ccc(C(C)=O)cc1COc1ccccc1C#N	none
CC(C)c1cnc2c(c1SCC(=O)c1ccc(Cl)cc1)c(=O)n(C)c(=O)n2C	FMDV RLuc 25.1µM
CCOc1ccc(C(=O)Nc2ccc3oc(-c4ccncc4)nc3c2)cc1Br	FMDV RLuc 6.3µM, FMDV antiviral inconclusive
Fc1cccc(C=Nc2cccc3c(N=Cc4cccc(F)c4)cccc23)c1	none
Cc1ccccc1C(=O)Nc1nc(-c2ccc(Br)cc2)ns1	FMDV RLuc 35µM, FMDV antiviral inconclusive
COC(=O)C1CCN(Cc2cc(=O)oc3c(C)c(C)ccc23)CC1	FMDV antiviral inconclusive
CCc1cccc(OCC(O)Cn2cnc3c2c(=O)n(C)c(=O)n3C)c1 (stereo not drawn)	none
Cc1ccc(NC(=O)CN(C)c2nc(CN3CCOCC3)nc3sc(C)c(C)c23)cc1	none
CNc1nc2c(c(=O)n(C)c(=O)n2C)n1CC(O)COc1ccc(OC)cc1 (stereo not drawn)	FMDV RLuc 22µM, FMDV antiviral inconclusive
COc1ccc(Nc2cc(C)nc(Nc3ccc(NC(=O)CCc4ccccc4)cc3)n2)cc1	FMDV RLuc inconclusive, FMDV antiviral 13µM
O=C(c1n[nH]c(=O)c2ccccc12)N1CCN(CC(F)(F)F)CC1	none
CC(C)=CCNc1ncnc2c1ncn2[C@@H]1O[C@H](CO)[C@@H](O)[C@H]1O	none
COc1ccc(-c2nnc(SCc3cc(=O)c4cc(C)cc(C)c4[nH]3)n2C)cc1	FMDV RLuc 4µM, FMDV antiviral inconclusive
COc1ccc(C(=O)Nc2ccc3oc(-c4ccncc4)nc3c2)cc1OC	none
CNC(=O)c1ccccc1OCc1coc(-c2ccc(OC)cc2)n1	FMDV RLuc inconclusive
CCOc1ccc2nc(NC(=O)CS(=O)(=O)c3ccc(Cl)cc3)sc2c1	FMDV RLuc inconclusive, FMDV antiviral 8.91µM
c1ccc(Nc2nc(NCc3ccco3)c3ccccc3n2)cc1	FMDV RLuc inconclusive
CCc1ccccc1NC(=O)NCc1ccc2c(c1)CCN2C(=O)c1ccccc1	none
CC(C)c1ccc(/C=C/C(=O)Nc2ccc(F)cc2F)cc1	none
CCOc1ccc2c(c1)C(NC(C)=O)C(=O)N2CCOc1ccccc1 (stereo not drawn)	none
CCOc1ccc2c(c1)cc(C(=O)NC(C)C)n2C	none
COc1ccc(-c2csc(C3CCSC(C)(C)C3)n2)cc1 (stereo not drawn)	none
CC1CCCCC1NC(=S)NN (stereo not drawn)	none
COC(=O)C1(NC(=O)COc2cccc(F)c2)CCCCC1	none
COc1ccc(C(=O)Nc2nnc(SCc3cc(=O)c4cc(C)cc(C)c4[nH]3)s2)cc1	none
COc1ccc(CC(=O)Nc2ccc3nc(Nc4ccc(OC)cc4)cc(C)c3c2)cc1	FMDV antiviral inconclusive
COc1ccc(NC(=O)COc2ccccc2Cl)c2cccnc12	FMDV RLuc 10µM, FMDV antiviral 11µM
COc1ccc(-c2nc(CS(=O)(=O)CC(=O)NCc3cccnc3)c(C)o2)cc1	none
CCCc1nc(Cn2cnc3c2c(=O)n(C)c(=O)n3C)cs1	FMDV RLuc 10µM, FMDV antiviral 10µM
Cc1ccc(C(C)C)c(OCC(O)Cn2cnc3c2c(=O)n(C)c(=O)n3C)c1 (stereo not drawn)	FMDV RLuc 25µM, FMDV antiviral 25µM
O=C(CCc1nnc2ccc(NCc3ccccc3)nn12)N1CCN(c2ccccc2)CC1	none
Cc1ccc(NC(=O)CN2C(=O)C3(SCC(=O)N3c3cccc(Cl)c3)c3ccccc32)cc1C (stereo not drawn)	FMDV RLuc 13µM, FMDV antiviral inconclusive
CCc1ccc2occ(CC(=O)Nc3ccc(C)c(C)c3)c2c1	FMDV RLuc inconclusive, FMDV antiviral 25µM
COc1ccc(CNCCc2ccc(Cl)cc2)cc1	none
COc1ccc(NC(=O)COc2ccc(Cl)cc2)c2cccnc12	FMDV RLuc 11µM, FMDV antiviral inconclusive
CCOc1ccccc1NC(=O)NCc1ccc2c(c1)CCN2C(=O)c1ccccc1	FMDV RLuc 7.1µM, FMDV antiviral 8.9µM
N#C/C(=C/c1ccc2ncccc2c1)c1nc2ccccc2[nH]1	none
CNC(=O)c1ccc(OCc2coc(-c3cccc(F)c3)n2)cc1	none
CC(C)(C)C1CCc2c(sc3ncc(NC(=O)c4ccccc4)c(=O)n23)C1 (stereo not drawn)	none
Cc1cccc(N2CCN(c3ncnc4c3nc3n4CCCCC3)CC2C)c1 (stereo not drawn)	FMDV RLuc 2.5µM, FMDV antiviral 2.8µM
O=C(CN1CCN(CC(=O)Nc2ccccc2C(=O)c2ccccc2)CC1)Nc1ccc(F)cc1	none
COc1cc(CNCc2ccco2)ccc1OCc1ccccc1C	none
CCOc1ccccc1C1C(C#N)=C(N)OC2=C1S(=O)(=O)N(CC)c1ccccc12 (stereo not drawn)	none
CCCn1c(=O)[nH]c(=O)c2c1nc(CCc1ccccc1)c(=O)n2CCOC	none
O=C(O)c1cccc(-c2noc(-c3ccccc3F)n2)c1	FMDV antiviral 2.51µM
Cc1ccc(C(=O)NCc2ccc(N3CCCC3)nc2)cc1F	none

Assay outcomes (PubChem)
